Drawing on PubChem BioAssay (NCI), this text covers growth for 40 molecules.

About 83,000 compounds went through this panel and 20% of them were active in at least one assay; those are over-represented in the sample as a whole.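 Negative percent growth values reflect cell death: -40 means 40% of the cells present at the start died, and -100 means all died.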 Values without a mark were called inactive. Calls of active or inactive are those of the source. Rule for the calls: active = growth percent below 10; inactive = the rest.

The test system of this assay is DU-145 prostate. The assay is described as follows: NCI-60 one-dose screen, 48 h (100 = growth as untreated, 0 = no growth, -100 = all killed). To be noted: 10 µM.
Turning to `O=C(COc1cccc(/C=C2\CSc3ccccc3C2=O)c1)c1ccc(Cl)cc1`, the growth was 94.9%. Consider `CCn1c(CSc2nc3ccccc3c(=O)n2CCc2ccccc2)n[nH]c1=S`, for which the growth is 113%. Next, `COc1ccc2nc3cc(Cl)ccc3c(NCCCNCCO)c2c1`: 5.64% (active); `Cc1cc(Br)nnc1Br`: 121%.

As for `Cc1ccc(NC(=S)NNC(=S)Nc2ccc(C)cc2)cc1`, the growth was 102%.

On to `COc1ccc(C2CC(c3cccs3)=NN2c2ccc(S(N)(=O)=O)cc2)cc1` (stereo not given), for which the growth is 102%. Take `CC[N+](CC)=c1ccc2nc3c(cc(NCc4ccccc4)c4ccccc43)oc-2c1`: the growth is -95.8% (active).

As to `COC1=CC(=O)OC(c2ccc(OC)cc2)C1` (stereo not given), the growth was 113%. With `COc1ccccc1-n1c(-c2csc(NC(C)=O)n2)n[nH]c1=S`, the growth was 119%. In the case of `COc1cc(NC(=O)C2=C(N3CCOCC3)/C(=C/c3ccc(Cl)cc3)CC2)cc(OC)c1OC`, the growth was 99.4%. `C#CC(C)(O)[C@@H]1C[C@H](CC(=O)O)C1(C)C` (stereo not given in full): the growth was 112%. As for `COc1nc2c(c(=O)n1C)CN(c1ccccc1)C(=O)C(C)N2` (stereo not given), the growth was 114%. Consider `C=CCNCCN1C(=O)c2ccc3c4c(ccc(c24)C1=O)C(=O)N(CCNCC=C)C3=O`, for which the growth is -87.7% (active). With `COc1cc(-c2ccc[nH]2)[nH]c1/C=C1\N=C(C)C(C(=O)NC(C)C)=C1C` the figure was 21.2%; with `O=C1c2ccccc2C(=O)N1CCCCNc1ccccc1`, 102%. With `CC(C)c1ccc(C(C)C(=O)N(CC2=C(C(C)c3ccccn3)c3ccccc3C2)C(C)C)cc1` (stereo not given), the growth was 57.6%. On to `Cc1ccc(C)c(COc2cc(NC(=O)c3ccc4c(c3)OCO4)ccc2N(C)S(C)(=O)=O)c1`, for which the growth was -40.5% (active).

As to `Cc1cc(NC(=O)c2ccc(C)c(Nc3nccc(-c4cccnc4)n3)c2)cc(-n2cnc(C)c2)c1`, the growth is 32.3%. For the molecule `COc1ccc(C2CC(c3cc(OC)c(OC)c(OC)c3)=NN2)cc1` (stereo not given), the growth was 91.5%. For `CC1OC2CC(=O)OC2C2=C1C(=O)c1c(O)c3c(c(O)c1C2=O)C1CC(O)C3(O)C(C)O1` (stereo not given), the growth is -94.9% (active). Consider `Nc1ncc(-c2cnn(C3CCNCC3)c2)cc1-c1nc2ccccc2o1`, for which the growth is 15.2%.

Turning to `CCCCCCCCCCCC[n+]1c(C)cc(N)c2ccccc21`, the growth was 24.2%.

For the molecule `COc1ccc(-c2nn(-c3cccc(Cl)c3)cc2/C=C2\NC(=S)N(c3ccc(Cl)cc3)C2=O)cc1`, the growth is 21.4%. Consider `CC(=O)Nc1cc2c(cc1Cl)Cc1cc(Cl)ccc1-2`, for which the growth is 106%.

In the case of `COC(=O)CC[C@@H](C)[C@H]1CC[C@H]2[C@@H]3CC[C@@H]4C[C@H](O)CC[C@]4(C)[C@H]3C[C@H](O)[C@]12C`, the growth was 118%. For the molecule `O=C1NC(=O)c2c(CCCSc3nc4ccccc4c(=O)n3CCc3ccccc3)cccc21`, the growth was 111%.

For `Cc1ccc(C2=NN(c3ccc(S(C)(=O)=O)cc3)C(=O)CC2)cc1`, the growth is 6.77% (active). With `CCOC(=O)Cn1c(=O)c2sc3ncccc3c2n2nnc(-c3ccccc3)c12` the figure was 119%; with `c1ccc(CCCCc2ccc3ccccc3n2)cc1`, 111%.

As to `COc1ccc(-c2nn(-c3cccc(Cl)c3)cc2-c2c(C#N)c(=O)n3[nH]c(-c4ccccc4)nc3c2C#N)cc1`, the growth is 102%. `COc1ccc2c(c1)C(=O)/C(=C/c1cccc(OCC(=O)c3ccc([N+](=O)[O-])cc3)c1)CO2`: the growth was 63.4%. With `NC(N)=N/N=C(\c1ccccc1)C(O)c1ccccc1` (stereo not given) the figure was 112%. As to `COc1ccc2c(c1)C(CC(=O)NN)CCC2` (stereo not given), the growth is 114%. Take `Cc1cc(=O)n2nnc3cc(C(F)(F)F)ccc3n12`: the growth is 105%. Take `NS(=O)(=O)c1ccc(N2N=C(c3ccccc3)CCC2=O)cc1`: the growth is 182%. As for `COc1ccc(-c2nc(-c3nc4ccc(C)cc4[nH]3)cc3c2[nH]c2ccccc23)cc1`, the growth is 41.4%. Next, `COc1cc(C2CC(c3ccccc3)=NN2C(C)=O)cc(OC)c1OC` (stereo not given): 49.3%; `CSc1ccc(-c2cc(-c3ccc(NC(=O)CCCN4CCCC4)cc3)nc(-c3ccc(NC(=O)CCCN4CCCC4)cc3)c2)cc1`: 104%; `CC(C1=C(CN(C(=O)Cc2cn(-c3ccccc3)nc2-c2ccc(Cl)cc2)C(C)C)Cc2ccccc21)c1ccccn1` (stereo not given): 81%.

Consider `O=C1OC(C(Cl)(Cl)Cl)OC1C(Cl)(Cl)Cl` (stereo not given), for which the growth was 101%.
